Source: PubChem BioAssay AID504332 (National Center for Advancing Translational Sciences (NCATS), 2011)
The campaign covered roughly 350,000 compounds. About 31,000 (8.9%) were called active. Where a call stands in place of a potency, no number is given. About 15% were inconclusive and are not listed. This excerpt belongs to a sample that is enriched for actives. Values without a mark were called inactive. Calls come from the whole dose curve; as a rule, active = well fitted inhibition curve with a large enough effect; inconclusive = small, poorly fitted or top-dose-only effect; inactive = no such curve, though single readings can be large or run the other way.

These molecules were tested against Histone-lysine N-methyltransferase EHMT2 (Homo sapiens) (UniProt Q96KQ7) (assay: qHTS Assay for Inhibitors of Histone Lysine Methyltransferase G9a). Settings: G9a H3K9 monomethylation, AlphaScreen, 2 h; series mostly up to 59 µM.
Sequence of Histone-lysine N-methyltransferase EHMT2 (Homo sapiens) (Q96KQ7 913-1193 limits assumed): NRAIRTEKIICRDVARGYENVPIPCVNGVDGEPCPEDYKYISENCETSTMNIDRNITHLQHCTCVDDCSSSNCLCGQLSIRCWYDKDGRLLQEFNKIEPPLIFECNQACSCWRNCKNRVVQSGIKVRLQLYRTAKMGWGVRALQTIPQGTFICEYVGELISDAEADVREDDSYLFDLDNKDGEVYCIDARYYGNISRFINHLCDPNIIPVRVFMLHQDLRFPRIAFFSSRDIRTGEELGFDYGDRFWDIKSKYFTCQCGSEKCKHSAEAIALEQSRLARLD
Text: Methylated lysines, on the N-terminal tails of histone proteins serve as epigenetic markers to recruit factors that can then modify local chromatin structure to lead to functional consequences. G9a and other members of the SUV39 family of the SET domain-containing superfamily of histone lysine methyltransferases (HMT) have been identified to specifically methylate Lys9 of histone H3 (H3K9). G9a catalyzes the mono- and di-methylation of H3K9 in mammalian euchromatic regions, where the resulting H3K9me2 is indicative of transcriptional repression. […] The inhibition of G9a will result in transcriptional activation and work synergistically with DNA methyltransferase and histone deacetylase inhibitors, to kill cancer cells. This qHTS assay for identification of G9a inhibitors is a chemiluminescence based AlphaScreen (PerkinElmer). Methylation of biotinylated-histone peptide is measured through specific antibody-based detection, in conjunction with streptavidin-coated donor and anti-IgG antibody-coated acceptor beads. The method is particularly well suited for detection of inhibitors acting by the desired histone peptide competitive mechanism and is applicable to testing other HMTs. Although AlphaScreen has significant advantages with its utility in a variety of epigenetic target assays, the primary screening data provided in this deposition should be used with caution due to the prevalence of screening artifacts. An AlphaScreen counterscreen is highly recommended to be run against any putative actives to eliminate non specific artifacts. Alternatively, one can use other AlphaScreen assays in PubChem to filter out promiscuous hits. Quinn et al. A chemiluminescence-based method for identification of histone lysine methyltransferase inhibitors. Mol Biosyst 6(5): 782-8. 2010. PMID: 20567762 [2] Baell,Holloway. New substructure filters for removal of pan assay interference compounds (PAINS) from screening libraries and for their exclusion in bioassays. J Med Chem. 53(7):2719-40. 2010. PMID: 20131845 NIH Molecular Libraries Probe Production Network [MLPCN] NIH Chemical Genomics Center [NCGC] Structural Genomics Consortium (SGC) NIH Grant: 5U54 MH084681-02
To each well of a 1,536w plate, 2ul of HMT enzyme (final 20nM) were added, using a nanoliter dispenser. The G9a- and GLP-inhibitor BIX-01294 (CID: 25150857) are used as an intraplate control, with a 16-point titration in duplicate. A Kalypsys pin-tool transferred 23nl of library compound solution in DMSO to each well. Following a 15 min incubation of enzyme with compounds at room temperature, 1ul mixture of b-H3K9 peptide substrate (final 500nM) and SAM cofactor (final 20uM) were added. Reactions were allowed to proceed at room temperature for 2 hours. Methylated b-H3K9 peptide product was detected with 0.5 ug/mL rabbit polyclonal anti-monomethyl histone H3K9 antibody (Abcam Inc., Cambridge, MA) and 20 ug/mL each streptavidin-coated donor and anti-rabbit IgG acceptor AlphaScreen beads. Antibody and beads were added in a 1ul dispense, for a final volume of 4ul, and plates were incubated, protected from the light, for 10 min at room temperature. Microplates were then read on an EnVision multilabel plate reader using the 1,536 plate HTS AlphaScreen aperture (excitation time 80 ms, measurement time 240 ms).
Note: nearly all actives have a fitted effect of over 75% in size.
Potency is the fitted concentration of half-maximal effect.

**Q.** With `Cn1c(=O)[nH]c(=O)c2c1nc(N1CCCCCC1)n2CC(=O)c1ccccc1` as the molecule, how does the Potency read?
**A.** inactive

**Q.** `Cc1occc1C(=O)NC1CCCN(Cc2ccc(CC(C)C)cc2)C1` (configuration not stated) was tested. Which Potency did it give?
**A.** inactive

**Q.** How did the Potency turn out when `CC(C)CC(=O)NC(=S)Nc1cc(C(=O)O)ccc1Cl` was run?
**A.** inactive

**Q.** `CCCN(CCC)C(=O)Cn1c(=O)n(-c2ccc(Cl)cc2)c(=O)c2c3c(sc21)CCCCC3` was tested. Which Potency did it give?
**A.** inactive

**Q.** Which Potency does the source give for `CCc1c(C)[nH]c(=S)c(C#N)c1C` here?
**A.** 1.12 µM (active)

**Q.** `Cc1nnc(NC(=O)CSc2nccn2-c2cccc(C)c2C)s1` was tested. Which Potency did it give?
**A.** 50.1 µM (active)

**Q.** How did the Potency turn out when `CCC(=O)N1CCc2cc(S(=O)(=O)NC(CC(C)C)C(=O)NCCc3cccc(C)c3)ccc21` (configuration not stated) was run?
**A.** inactive

**Q.** `Cn1c(=O)[nH]c(=O)c2c1nc(N1CCN(C(c3ccccc3)c3ccccc3)CC1)n2CCO` was tested. Which Potency did it give?
**A.** inactive

**Q.** Which activity, negative = inhibition does the source give for `Cc1ccc(N=C2SCCCN2C(=O)c2cccc(N3C(=O)CCC3=O)c2)cc1Cl` here?
**A.** 10.1% [at 0.501 µM]

**Q.** `COC(=O)CC1Oc2ccccc2-n2cc(-c3ccccc3)nc21` (configuration not stated) was tested. Which Potency did it give?
**A.** inactive

**Q.** For `COCCN(CCOC)c1nc(N)c2c(N)nc3c(c2c1C#N)CC(=O)N3Cc1ccc(Cl)cc1`, which Potency is on record?
**A.** 17.8 µM (active)

**Q.** How did the Potency turn out when `CCCCn1c(=N)c(S(=O)(=O)c2ccccc2)cc2c(=O)n3cccc(C)c3nc21` was run?
**A.** inactive

**Q.** For `COc1ccc(/C=N/NC(=O)c2cccc(C(F)(F)F)c2)cc1`, which Potency is on record?
**A.** inactive

**Q.** For `CCN(CC)c1ccc(NC(=O)Cn2nc3c(cc2=O)CCCC3)c(C)c1`, which Potency is on record?
**A.** 11.2 µM (active)

**Q.** Which Potency does the source give for `O=C(Nc1nnc(C2CC(=O)N(c3ccc(Cl)cc3)C2)s1)c1ccco1` (configuration not stated) here?
**A.** inactive

**Q.** With `O=C(COc1coc(CN2CCN(c3ccccc3)CC2)cc1=O)N1CCc2ccccc21` as the molecule, how does the Potency read?
**A.** inactive

**Q.** For `CC1CN(c2nc(-c3ccccc3)nnc2-c2ccccc2)CC(C)O1` (configuration not stated), which activity, negative = inhibition is on record?
**A.** 8.32% [at 102 µM]

**Q.** Which activity, negative = inhibition does the source give for `CCc1ccc(NC(=O)Cn2nnc(C(=O)NCc3ccc4c(c3)OCO4)c2N)cc1` here?
**A.** 30.7% [at 102 µM]

**Q.** How did the Potency turn out when `Cc1cccc(NC(=S)NCCc2ccc(F)cc2)c1C` was run?
**A.** inactive

**Q.** How did the Potency turn out when `COc1ccc(OCCCON2C(=O)c3ccccc3C2=O)cc1` was run?
**A.** inactive

**Q.** How did the activity, negative = inhibition turn out when `CC(C)c1ccccc1OCC(O)CN(CC(O)COc1cccc2ccccc12)C(C)C` (configuration not stated) was run?
**A.** -40% [at 102 µM]

**Q.** For `COC(=O)[C@H](C)[C@H]1C[C@]1(C)[C@H](NC(=O)OCc1ccccc1)c1ccccc1`, which Potency is on record?
**A.** inactive

**Q.** `CCCCCn1c(=O)[nH]c2cc(C(=O)NCCN(C)CCCC)ccc2c1=O` was tested. Which Potency did it give?
**A.** inactive

**Q.** With `COC(=O)c1ccc(C(=O)OC)c(NC(=S)N2CCN(c3cc(Cl)ccc3C)CC2)c1` as the molecule, how does the Potency read?
**A.** inactive

**Q.** With `Cc1ccc(NC(=O)CCCn2c(=O)c3cccn3c3ccccc32)cc1Cl` as the molecule, how does the Potency read?
**A.** inactive

**Q.** How did the Potency turn out when `CC1=C(C(=O)Nc2cc(C)ccn2)C(c2cnn(C)c2)C2=C(CC(c3ccccc3)CC2=O)N1` (configuration not stated) was run?
**A.** inactive

**Q.** `CCOc1ccccc1C(=O)NCc1ccc2c(c1)CCN2C(=O)c1ccc(F)cc1` was tested. Which Potency did it give?
**A.** inactive

**Q.** How did the Potency turn out when `COc1ccc(NC(=O)C2CCN(S(=O)(=O)c3ccc4[nH]c(=O)oc4c3)CC2)c(OC)c1` was run?
**A.** inactive

**Q.** Which Potency does the source give for `Cc1ccc(C)c(N2CCN(Cc3nnc(-c4ccccc4)o3)CC2)c1` here?
**A.** inactive

**Q.** For `CC(=O)Nc1ccc(S(=O)(=O)Nc2ccc(N3CCOCC3)c(F)c2)cc1`, which Potency is on record?
**A.** inactive

**Q.** With `CCc1ccc(OCC(=O)N(Cc2ccccc2)C2CCS(=O)(=O)C2)cc1` (configuration not stated) as the molecule, how does the activity, negative = inhibition read?
**A.** 21.1% [at 102 µM]

**Q.** Which Potency does the source give for `O=C(CN(C(=O)CNC(=O)c1cccs1)c1cccc(F)c1)NC1CCCCC1` here?
**A.** inactive

**Q.** `CCOC(=O)c1c(C)[nH]c2c1-c1ccccc1C(=O)C2=O` was tested. Which Potency did it give?
**A.** inactive

**Q.** Which activity, negative = inhibition does the source give for `Cc1ccsc1C(=O)NC1CCCCC1C` (configuration not stated) here?
**A.** 16.6% [at 12.7 µM]

**Q.** For `Cc1sc2ncnc(SCC(=O)Nc3ccc(CN4CCCC4)cc3)c2c1C`, which activity, negative = inhibition is on record?
**A.** 10.2% [at 12.7 µM]

**Q.** With `Cc1cc(Cl)ccc1OCC(=O)N(Cc1ccc(N(C)C)cc1)C1CCS(=O)(=O)C1` (configuration not stated) as the molecule, how does the Potency read?
**A.** 10 µM (active)

**Q.** How did the activity, negative = inhibition turn out when `CCN(CC)C(=O)C(=O)c1cn(CC(=O)NCc2ccc3c(c2)OCO3)c2ccccc12` was run?
**A.** 27.8% [at 12.7 µM]

**Q.** How did the Potency turn out when `CN(C)CCNC(=O)c1[nH]nc2c1CCc1ccccc1-2` was run?
**A.** 44.7 µM (active)

**Q.** For `CN1CCN(C(=O)CCc2nc(-c3ccc(Cl)cc3)no2)CC1`, which Potency is on record?
**A.** inactive

**Q.** With `Cc1cccc(OP(=O)(Nc2c(C)n(C)n(-c3ccccc3)c2=O)Oc2cccc(C)c2)c1` as the molecule, how does the Potency read?
**A.** inactive

**Q.** Which Potency does the source give for `COCCNC(=S)Nc1cc(S(=O)(=O)N2CCOCC2)ccc1N1CCCCC1` here?
**A.** 2 µM (active)

**Q.** Which activity, negative = inhibition does the source give for `CCN(CC)CCn1c2c(c(SCC(=O)Nc3ccc(C(C)C)cc3)nc1=O)CCC2` here?
**A.** -34.3% [at 102 µM]

**Q.** For `CCOc1cc(-c2noc(CCC(=O)N3CCOCC3)n2)ccc1OC`, which Potency is on record?
**A.** inactive

**Q.** `CCCn1ccc2c(OCC(=O)NCc3ccc(F)cc3)cccc2c1=O` was tested. Which Potency did it give?
**A.** inactive

**Q.** `COc1cc(/C=N/Nc2ccc(C)cc2)cc(Br)c1O` was tested. Which Potency did it give?
**A.** 3.98 µM (active)

**Q.** `N#CCCN(C(=O)COC(=O)c1ccc(S(=O)(=O)N2CCCCCC2)cc1)c1ccccc1` was tested. Which Potency did it give?
**A.** inactive

**Q.** How did the Potency turn out when `O=C(NCC#CCSc1nnc(-c2cccc3ccccc23)o1)c1cccs1` was run?
**A.** 3.16 µM (active)
